Compounds with a hit are over-represented: about 6.8% of the library has one in this group of screens.
KB-3-1 tox: kills parental KB-3-1 adenocarcinoma cells; KB-3-1 viability, CellTiter-Glo ATP luminescence, 72 h; Potency, µM (top dose mostly 46.1 µM), actives largely listed as cytotoxic; 1.4% of 400,000 active; AID 1347075; also: % is scaled to controls: 0 for no effect and ±100 for the full control effect; nearly all actives have a fitted effect of over 60% in size
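Parental KB-3-1 adenocarcinoma cells in phenol-red-free DMEM with 10% FBS were pin-treated with compounds at several concentrations, incubated 72 h at 37 °C, and viability read by CellTiter-Glo luminescence; concentration-effect curves were fitted after normalization.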
SW480 rerep: induces DNA re-replication in SW480 colon adenocarcinoma cells | SW480 DNA re-replication, Hoechst DNA content imaging, 48 h | Potency, µM (doses to about 46.1 µM), for the others: at the highest dose re-replication activation, usual class: activators | 1.8% of 340,000 active; also: % of control where 0% means no effect; nearly all actives have a fitted effect of over 55% in size
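Cells (250 per well) received 23 nL compound or DMSO by pin tool and were kept 48 hr at 37 C, 5% CO2. Nuclei were then stained with Hoechst for 40 min and scanned for DNA content.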
MCF10A rereplic: inducers of DNA re-replication in MCF 10A breast cells; MCF 10A DNA re-replication, Hoechst nuclear intensity, 48 h; Potency, µM (series often up to 46.1 µM), inactives show at the highest dose activity, positive = re-replication, most hits filed as activators; 2.9% of 350,000 active; also: % of control where 0% means no effect; nearly all actives have a fitted effect of over 50% in size
KB-V1 cytotox: KB-V1 MDR subline cytotoxicity. KB-V1 MDR cells viability, CellTiter-Glo, 72 h. Potency, µM (doses to about 46.1 µM), actives largely listed as cytotoxic. 3.4% of 400,000 active; also: % is scaled to controls: 0 for no effect and ±100 for the full control effect; nearly all actives have a fitted effect of over 60% in size
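Following 72 h at 37 degrees C with compound, KB-V1 cell viability was read by CellTiter-Glo luminescence, medium being phenol-red-free DMEM plus 10% FBS; concentration-response parameters came from normalized, curve-fitted qHTS data.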
PTAP TSG101 blk: blocks PTAP/TSG101 interaction to inhibit HIV-1 budding; Q99816; Fluorescence polarization, FITC-PTAP peptide / Tsg101 binding; Potency, µM (highest dose often 115 µM), without a hit: at the highest dose activity change, negative = inhibition, usual class: inhibitors; 340,000 tested, under 10 active; AID 493005; active = well fitted inhibition curve with a large enough effect in the main read-out, with a control signal flat, not every such curve was filed as active; inconclusive = small, poorly fitted or top-dose-only effect, or effect the other way, or a change in a side signal; inactive = no such curve, though single readings can be large or run the other way; also: % of control where 0% means no effect
Target sequence (Q99816 whole entry, looked up): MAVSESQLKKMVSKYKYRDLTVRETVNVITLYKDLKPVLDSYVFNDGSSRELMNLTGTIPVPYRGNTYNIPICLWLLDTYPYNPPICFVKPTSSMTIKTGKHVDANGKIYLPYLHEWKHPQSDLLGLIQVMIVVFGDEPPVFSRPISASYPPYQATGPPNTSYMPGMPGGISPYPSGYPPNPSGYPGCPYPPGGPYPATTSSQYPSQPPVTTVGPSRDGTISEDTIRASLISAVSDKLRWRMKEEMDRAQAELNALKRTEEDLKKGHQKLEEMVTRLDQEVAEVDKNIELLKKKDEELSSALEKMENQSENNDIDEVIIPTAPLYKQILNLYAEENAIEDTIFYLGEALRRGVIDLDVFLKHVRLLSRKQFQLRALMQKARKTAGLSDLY
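Fluorescence polarization binding of Tsg101 binding domain (10 uM final) to FITC-labeled PTAP peptide (50 nM final) in HEPES pH 7.5 buffer with NaCl, Tween 20, EDTA, TCEP. Compounds added before peptide; binding 20 min at RT.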
PINK1 modulator: PINK1 expression modulation; PINK1 immunofluorescence, high-content cytometry, 24 h; Potency, µM (titrated, usually from 76.6 µM), for the others: at the top dose activation (PINK1 increase), hits mostly activators; 0.2% of 410,000 active; AID 624263; active = well fitted activation curve with a large enough effect; inconclusive = small, poorly fitted or top-dose-only effect; cell line not stated here; also: % of control where 0% means no effect; nearly all actives have a fitted effect of over 65% in size
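Measures PINK1 amount and localization on or inside mitochondria by immunofluorescence. Stable cells get compounds at 5 concentrations for 24 hours before fixation and staining; CCCP controls included.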
* marks the source's active call; other numbers are inactive results; i = inactive; ? = inconclusive; nt = not tested or not shown; [ ] = another dose, or the depositor's remark. Unless noted, calls follow the shape of the dose curve; as a rule, active = well fitted curve in the direction sought with a large enough effect; inconclusive = small, poorly fitted or top-dose-only effect, or another doubt; inactive = no such curve, though single readings can be large; an effect the other way counts as inactive or inconclusive. Potency is read from the fitted curve at half-maximal effect.

SMILES	KB-3-1 tox	SW480 rerep	MCF10A rereplic	KB-V1 cytotox	PTAP TSG101 blk	PINK1 modulator
CCOc1ccc(NC(=O)C(Cc2ccccc2)N2C(=O)c3cccc4cccc(c34)C2=O)cc1 (centres undefined)	?	9.2µM*	8.2µM*	?	?	?
Cn1c(=O)c2c(nc(Cl)n2CCOc2ccccc2)n(C)c1=O	i	9.2µM*	4%	i	2%	0%
COc1cccc(C2c3cc4c(cc3OC(C)(N3CCCC3)C2C)OCO4)c1O (centres undefined)	?	18µM*	?	16µM*	-7%	2%
Cc1ccc2nc(SCC(=O)Nc3cccc(Cl)c3)nc(=O)n2c1	i	-2%	2%	i	-1%	1%
Cc1c(C(=O)N(C)Cc2cscn2)sc2ncnc(NC[C@H]3CCc4ccccc4O3)c12	nt	nt	nt	nt	nt	0%
COc1ccc(NC(=O)NC(C)c2c(-n3cccc3)sc3c2CCN(C)C3)c(OC)c1 (centres undefined)	nt	nt	nt	nt	nt	-1%
Cc1[nH]c2ccccc2c1/C=C/c1cc[n+](C)cc1	10µM*	6%	-4%	i	?	?
CCCCn1c(SCC(=O)Nc2nnc(CC)s2)nc2c1c(=O)n(C)c(=O)n2C	i	14%	1%	21µM*	nt	-5%[38.3 µM]
COC(=O)C1CCN(Cc2ccc3c(c2)CN(C(=O)C(C)N2CCOCC2)CCO3)CC1 (centres undefined)	nt	nt	nt	nt	nt	1%
CCC(C)NC(=O)CN1C(=O)c2cccnc2Sc2ccccc21 (centres undefined)	i	nt	nt	i	nt	-1%
O=C(O)CCn1c(C2CCCCC2)nc2ccccc21	i	0%	1%	i	-5%	2%[38.3 µM]
CC(NC(=O)c1ccco1)c1nnc2n1CCN(Cc1ccc(N(C)C)cc1)CC2 (centres undefined)	nt	nt	nt	nt	nt	1%
CCc1c(CN2CCN(c3cccc(C)c3C)CC2)csc1C	nt	nt	nt	nt	nt	4%
Cc1cc(C)nc(N/N=C/c2ccccc2)n1	i	-5%	2%	i	-9%	4%[38.3 µM]
CC1(C)Cc2c(sc(NC(=O)COc3cccc4ccccc34)c2C#N)C(C)(C)N1	?	?	16µM*	i	0%	0%
COc1ccc(NC(C)=O)cc1NC(=O)c1cccc(S(=O)(=O)N2CCN(Cc3ccccc3)CC2)c1	i	0%	1%	16µM*	-2%	-2%
Cc1ccc(NC2=CC(=O)CC(c3ccc(Cl)cc3)C2)cc1 (centres undefined)	i	10%	25%	?	4%	11%
CSc1ccc(CCNC(=O)C(C)n2nc(C)c3sc4ccccc4c3c2=O)cc1 (centres undefined)	nt	nt	nt	nt	nt	4%
Cc1ccc(-c2noc(-c3ccccc3NC(=O)C3CC(=O)N(c4ccc(C)cc4)C3)n2)cc1 (centres undefined)	i	nt	nt	i	nt	3%
Cc1cc2cc(CCNC(=O)c3ccc(C)c([N+](=O)[O-])c3)c(=O)[nH]c2cc1C	i	1%	?	6.5µM*	-4%	0%
Cc1c(CCC(=O)NCCCn2ccnc2)c(=O)oc2c(C)c3oc4c(c3cc12)CCCC4	23µM*	-3%	14%	i	2%	0%
Cc1ccc(OCc2nc(-c3ccc(C(=O)N4CCN(c5ccc(Cl)cc5)CC4)cc3)oc2C)cc1	i	nt	nt	i	nt	1%
COCc1ccc(C(=O)N2CCOc3ccc(CN4CCN(c5ccc(F)cc5)CC4)cc3C2)o1	nt	nt	nt	nt	nt	0%
CS(=O)(=O)N1CCN(c2ccccc2NC(=O)c2ccc(-c3ccc(Br)cc3)o2)CC1	i	-3%	-3%	2.6µM*	-1%	13%[38.3 µM]
COC(=O)CCC(=O)OC	i	4.6µM*	?	i	-1%	0%
SMILES	KB-3-1 tox	SW480 rerep	MCF10A rereplic	KB-V1 cytotox	PTAP TSG101 blk	PINK1 modulator
O=C(c1ccc(Br)cc1)c1cc(-c2ccccn2)c(N2CCOCC2)s1	i	17%	?	4.1µM*	-1%	9%
CCc1ccc(NC(=S)/N=C(\N)Nc2nc(C)c3cc(CC)ccc3n2)cc1	?	4.6µM*	?	?	0%	0%
CCN1C/C(=C/c2cccc([N+](=O)[O-])c2)C(=O)/C(=C/c2cccc([N+](=O)[O-])c2)C1	i	3.7µM*	0.82µM*	?	-2%	-2%
COc1ccccc1OCc1ccc(C(=O)Nc2ccc(C)c(C)c2)o1	nt	nt	nt	nt	nt	0%
COc1cc(CN2CCCC(c3nc(-c4ccncc4)ncc3-c3ccccc3)C2)ccc1O (centres undefined)	nt	nt	nt	nt	nt	0%
CC(=O)Nc1ccc2c(c1)C(=Nc1ccccc1)c1ccccc1-2	i	0%	1%	i	-11%	3%
Cc1ccc2oc(-c3cccc(NC(=O)C4CCCO4)c3)nc2c1 (centres undefined)	i	-1%	-3%	i	-11%	0%[38.3 µM]
NC(N)=N/N=C/c1ccc(OCc2ccc(Cl)cc2)cc1	i	-3%	1%	21µM*	0%	-4%[38.3 µM]
O=C(Cn1nc(-c2ccc(Cl)cc2)c2ccccc2c1=O)Nc1cccc(C(F)(F)F)c1	i	nt	nt	i	nt	1%
Cc1c(C(=O)N2CCOc3ccccc3C2)sc2ncnc(NCCCN3CCOCC3)c12	nt	nt	nt	nt	nt	0%
Cc1ccc(C(=O)N/N=C(/CC(=O)c2cccs2)C(F)(F)F)cc1	?	-3%	18µM*	?	2%	45µM*
CC(=O)Oc1ccc(C(=O)Cc2ccc3ccccc3n2)c(O)c1C	i	-3%	-5%	i	13%	1%
Cc1cccc(NC(=O)CNC(=O)CSc2ncccn2)c1C	i	-8%	2%	i	1%	1%
CN1CCN(c2nc(-c3ccccc3)c3cc(Cl)ccc3n2)CC1	?	7.9µM*	4µM*	?	-5%	0%
CC1(C)CC[C@]2(CO)CC[C@]3(C)C(=CCC4[C@@]5(C)CC[C@H](O)[C@@](C)(CO)C5CC[C@]43C)[C@@H]2C1 (some centres undefined)	i	7%	10µM*	i	-6%	0%
CCCCCCNc1ncnc2c1sc1nc(N3CCOCC3)c3c(c12)CCCC3	i	nt	nt	i	nt	-6%
COc1cc(OC)cc(C(=O)NNC(=O)c2nn(C)c(=O)c3ccccc23)c1	?	-3%	-2%	13µM*	-4%	-1%
CCc1nnc(NS(=O)(=O)c2ccc(N/C=C/C(=O)c3ccc(C)cc3)cc2)s1	i	-12%	18µM*	i	-5%	-1%
Cc1nn(Cc2c(F)c(F)c(F)c(F)c2F)c(C)c1NC(=O)c1ccc(COc2ccccc2Cl)cc1	i	1%	?	?	-2%	7%
COc1cc(/C=C/C(=O)c2ccc3c(c2)OCO3)cc(Cl)c1O	i	?	9.2µM*	i	29%	-3%

Compound activity (PubChem)
